Laboratory results published in PubChem BioAssay.
“And” between values parts separate entries of the source, which are not always exact repeats. Equal entries are not always repeated. The source made the active and inactive calls. Cut-off read from the data, not from the text of the source, unless noted: active = inhibition above about 80%; inactive = the rest.

Experiments:
[1] = antimalarial activity against Dd2 strain (AID 2302;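 active = growth inhibition above 50% at the single 2 µM test dose, taken to imply half-maximal potency below 2 µM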;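 note: 0% = DMSO untreated growth and 100% = chloroquine plus artemisinin killed control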); details: P. falciparum Dd2 in RBCs, LDH growth readout, 72 h; at 2 µM; stronger effect = higher value
[2] = HepG2 cytotoxicity, primary screen, cytotoxicity control for P. falciparum antimalarial project, cell-based, ATP luminescence (AID 2303;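 active = inhibition above 50%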;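 note: 0% = DMSO wells and 100% = digitonin-killed cells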); details: HepG2 viability, 24-48 h, at 10 µM, stronger effect = higher value
[3] = molecular target: L-lactate dehydrogenase (Plasmodium falciparum (isolate CDC / Honduras)) (UniProt Q27743); test: PfLDH activity inhibition – cell lysate, 3D7 strain, counter-screen for P. falciparum growth inhibition project (AID 2304; call rule not given here;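 note: 0% = vehicle and 100% = reference inhibitor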); details: P. falciparum 3D7 crude extract, LDH APAD/NBT absorbance; at 2 µM; stronger effect = higher value
Sequence of L-lactate dehydrogenase (Plasmodium falciparum (isolate CDC / Honduras)) (Q27743 whole entry, looked up): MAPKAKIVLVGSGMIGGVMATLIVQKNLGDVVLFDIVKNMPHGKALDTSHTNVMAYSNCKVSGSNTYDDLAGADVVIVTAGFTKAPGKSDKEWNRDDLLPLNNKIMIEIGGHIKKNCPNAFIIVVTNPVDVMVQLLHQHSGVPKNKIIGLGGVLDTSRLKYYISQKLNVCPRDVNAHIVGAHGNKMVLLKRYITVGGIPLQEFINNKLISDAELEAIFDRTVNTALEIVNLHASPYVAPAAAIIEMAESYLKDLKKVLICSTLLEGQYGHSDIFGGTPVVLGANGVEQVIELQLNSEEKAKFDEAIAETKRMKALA

[4] = inhibition of 3D7 malaria parasite growth – strain 3D7 (AID 2306; call rule not given here;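 note: 0% = DMSO wells and 100% = chloroquine plus artemisinin control wells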); details: P. falciparum 3D7 erythrocytic growth, LDH absorbance, 72 h; at 2 µM; stronger effect = higher value
[5] = circadian clock period modulators, cell-based, LOPAC library, luminescence reporter (AID 2774; call rule not given here;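 note: values are relative to mean of DMSO wells on each plate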); details: circadian reporter cells, at 7 µM, actives lie on both sides
[6] = LFS_MB_P medulloblastoma growth inhibition, cell-based, chromothripsis tumors, cisplatin or BGB combos (AID 1671449); details: LFS_MB_P medulloblastoma cells;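 note: cells exposed for 96 hours; 0% = vehicle DMSO and 100% = killing by high DMSO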
[7] = HDN33 neuroblastoma growth inhibition, cell-based, chromothripsis tumors, cisplatin or BGB combos (AID 1671450); details: HDN33 neuroblastoma cells, stronger effect = higher value;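 note: cells exposed to compound for four days; 0% = vehicle DMSO and 100% = cell killing by high DMSO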
[8] = ICB984 medulloblastoma cell growth inhibition, synergistic combos for chromothripsis tumors, cisplatin or BGB combos (AID 1671451; call rule not given here;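 note: cells exposed for 96 hours before readout; 0% = vehicle DMSO and 100% = killing by high DMSO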); details: ICB984 medulloblastoma cells, drug combinations, stronger effect = higher value
[9] = LFS_MB_1R medulloblastoma cell growth inhibition, synergistic combos for chromothripsis tumors, cisplatin or BGB combos (AID 1671452); details: LFS_MB_1R medulloblastoma cells, stronger effect = higher value;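 note: cells exposed for 96 hours before readout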
[10] = HTB85 osteosarcoma cell growth inhibition, synergistic combos for chromothripsis tumors, BGB or cisplatin IC20 combos (AID 1671453); details: HTB85 osteosarcoma cells, drug combinations, stronger effect = higher value;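 note: cells exposed for 96 hours before readout; 0% = vehicle DMSO and 100% = high DMSO killing control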
[11] = CRL2098 osteosarcoma cell growth inhibition, synergistic combos for chromothripsis tumors, BGB or cisplatin IC20 combos (AID 1671454); details: CRL2098 osteosarcoma cells, drug combinations, stronger effect = higher value;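 note: cells exposed for 96 h before readout; 0% = vehicle DMSO and 100% = killing by high DMSO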
[12] = HD-MB03 medulloblastoma cell growth inhibition, synergistic combos for chromothripsis tumors, BGB or cisplatin IC20 combos (AID 1671455; in the data active = inhibition above about 83%;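 note: 0% = vehicle DMSO and 100% = high DMSO as cytotoxic control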); details: HD-MB03 medulloblastoma cells, stronger effect = higher value
[13] = UWB1.289 ovarian carcinoma cell growth inhibition, synergistic combos for chromothripsis tumors, BGB or cisplatin combos (AID 1671456); details: UWB1.289 ovarian carcinoma cells, stronger effect = higher value;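 note: cells exposed to compound for four days; 0% = vehicle DMSO and 100% = killing by high DMSO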
[14] = LFS_MB_2R medulloblastoma cell growth inhibition, synergistic combos for chromothripsis tumors, cisplatin combos (AID 1671457); details: LFS_MB_2R medulloblastoma cells, stronger effect = higher value;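 note: cells exposed to compound for four days before readout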
[15] = MDA-MB-436 breast carcinoma cell growth inhibition, synergistic combos for chromothripsis tumors, BGB or cisplatin combos (AID 1671458; call rule not given here;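 note: cells exposed for 96 hours; 0% = vehicle DMSO and 100% = killing by high DMSO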); details: MDA-MB-436 breast carcinoma growth inhibition, drug combinations, stronger effect = higher value
[16] = UWB1.289_BRCA1 ovarian cancer growth, cell-based, BGB or cisplatin combinations (AID 1671459); details: UWB1.289 BRCA1 ovarian carcinoma, drug combinations, stronger effect = higher value
[17] = human astrocyte viability loss, single and combined drugs, cytotoxicity control for chromothriptic childhood tumor combination screen, cell-based, BGB or cisplatin IC20 combos (AID 1671460); details: Human astrocytes, drug combinations, stronger effect = higher value;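 note: cells exposed to compounds for 96 hours before viability readout; 0% = vehicle and 100% = killing control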
[18] = growth inhibition of BT084 medulloblastoma cells, cell-based, ICGC_MB145, cisplatin and BGB IC40 combos (AID 1671461); details: drug combinations, stronger effect = higher value;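 note: cells exposed to drugs for 96 hours; 0% = vehicle DMSO and 100% = high DMSO full killing control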
[19] = growth inhibition of RCMB18 medulloblastoma cells, cell-based, cisplatin and BGB IC40 combos (AID 1671462); details: stronger effect = higher value;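 note: cells exposed to compound for four days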
[20] = growth inhibition of CRL1545 osteosarcoma cells, cell-based, cisplatin and BGB IC20 combos (AID 1671464); details: stronger effect = higher value;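 note: cells exposed to compound for 96 hours before readout; 0% = vehicle DMSO and 100% = high DMSO killing control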
[21] = measured here: combination with BGB IC40, at 0.05 µM
[22] = measured here: with BGB IC20 combination, at 0.5 µM
[23] = measured here: with cisplatin IC20 combination, at 0.5 µM
[24] = measured here: combination with cisplatin, at 0.5 µM
[25] = measured here: combination with cisplatin, at 5 µM

In the case of `COC(=O)c1ccc(CC(C)NCC(O)c2cccc(C(F)(F)F)c2)cc1` (stereo unspecified), the growth inhibition [1] is reported as 87% (active) and 73% (active), the inhibition [2] is reported as -8% (inactive) and -9% (inactive) and the inhibition [3] is reported as -4% (inactive) and -1% (inactive). For the same compound, the growth inhibition [4] was 97% (active) and 94% (active).
For `CCN(CC)C(=O)N[C@@H]1C=C2c3cccc4[nH]cc(c34)C[C@H]2N(C)C1`, the period change [5] was 0.415 h (inactive).
For `CC1(C)C(C(=O)Nc2ccc(S(=O)(=O)c3ccc(NC(=O)C4C(C)(C)C4(C)C)cc3)cc2)C1(C)C`, the inhibition ([6]; at 0.5 µM, stronger effect = higher value) was -7.93% (inactive), the inhibition ([6]; measured here: combination with BGB IC20, at 0.005 µM) was -18.4% and the inhibition ([6]; measured here: combination with BGB IC40, at 0.005 µM) was -46.1%. For the same compound, the inhibition [6, 21] was -26.3%, the inhibition ([6]; measured here: combination with cisplatin, at 0.5 µM, stronger effect = higher value) was -30.9% and the inhibition ([6]; measured here: combination with cisplatin, at 5 µM, stronger effect = higher value) was -41.5%. For the same compound, the inhibition ([7]; BGB combo, at 5 µM) was -17.4%, the inhibition ([7]; at 0.5 µM) was -53.9% (inactive) and the inhibition ([7]; cisplatin combo, at 5 µM) was -66.6%. The inhibition [7, 22] was -56.4%, the inhibition [7, 23] was -51.1% and the inhibition ([7]; single agent, at 5 µM) was -24.6%. It also gave an inhibition ([8]; BGB IC20 combo, at 0.005 µM) of -19.6%, an inhibition ([8]; BGB IC40 combo, at 0.005 µM) of -21.6% and an inhibition ([8]; BGB IC40 combo, at 0.05 µM) of 0.527%. For the same compound, the inhibition ([8]; at 0.5 µM) was -22.6% (inactive), the inhibition ([8]; cisplatin combo, at 0.05 µM) was -4.5% and the inhibition ([8]; cisplatin combo, at 0.5 µM) was -42.3%. For the same compound, the inhibition ([8]; cisplatin combo, at 5 µM) was -31.4%, the inhibition ([8]; measured here: 5 uM single agent, at 5 µM) was -26.8% and the inhibition ([9]; at 0.5 µM) was -36.5% (inactive). For the same compound, the inhibition [9, 21] was -27.2%, the inhibition [9, 24] was -46.1% and the inhibition [9, 25] was -61.4%. For the same compound, the inhibition ([10]; at 0.5 µM) was -37.5% (inactive), the inhibition ([10]; measured here: with BGB IC20, at 0.5 µM) was -37% and the inhibition ([10]; measured here: with BGB IC20, at 5 µM) was -16.1%. It also gave an inhibition ([10]; measured here: with cisplatin IC20, at 0.5 µM) of -31.9%, an inhibition ([10]; measured here: with cisplatin IC20, at 5 µM) of -19.7% and an inhibition ([10]; single agent, at 5 µM) of -8.34%. For the same compound, the inhibition ([11]; at 0.5 µM) was -53.9% (inactive), the inhibition ([11]; measured here: combination with BGB at IC20, at 0.5 µM) was -51.4% and the inhibition ([11]; measured here: combination with cisplatin at IC20, at 0.5 µM) was -77.7%. The inhibition ([12]; at 0.5 µM) was -19.9% (inactive), the inhibition ([12]; measured here: combo with BGB at IC20, at 0.5 µM) was -12.1% and the inhibition ([12]; measured here: combo with cisplatin at IC20, at 0.5 µM) was -33.5%. The inhibition ([13]; at 0.5 µM) was -16.5% (inactive), the inhibition ([13]; measured here: inhibition with BGB combination, at 0.05 µM) was -34% and the inhibition ([13]; measured here: inhibition with cisplatin combination, at 0.05 µM) was -37.9%. For the same compound, the inhibition ([14]; at 0.5 µM) was -14.5% (inactive), the inhibition [14, 24] was -16.8% and the inhibition [14, 25] was -6.76%. The inhibition ([15]; at 0.5 µM) was -18.2% (inactive), the inhibition ([15]; measured here: BGB combination, at 0.5 µM) was -21% and the inhibition ([15]; measured here: BGB combination, at 5 µM) was -4.44%. The inhibition ([15]; measured here: cisplatin combination, at 0.5 µM) was -40.7%, the inhibition ([15]; measured here: cisplatin combination, at 5 µM) was -26% and the inhibition ([16]; BGB combination, concentration series, at 5 µM) was 2.97%. For the same compound, the inhibition ([16]; at 0.5 µM) was -24.5% (inactive), the inhibition ([16]; cisplatin combination, concentration series, at 5 µM) was -16% and the inhibition ([17]; at 0.5 µM) was 4.8% (inactive). For the same compound, the inhibition ([17]; measured here: combo with BGB IC20, at 0.5 µM) was 12.4%, the inhibition ([17]; measured here: combo with cisplatin IC20, at 0.5 µM) was -16.1% and the inhibition ([18]; at 0.5 µM) was -6.8% (inactive). For the same compound, the inhibition ([18]; cisplatin combination, at 0.5 µM) was -4.81%, the inhibition ([18]; cisplatin combination, at 5 µM) was -82% and the inhibition ([18]; measured here: BGB IC40 combination 0.05 uM, at 0.05 µM) was -20.9%. For the same compound, the inhibition ([18]; single agent, at 5 µM) was 2.54%, the inhibition ([19]; at 0.5 µM) was -8.5% (inactive) and the inhibition ([19]; cisplatin combo, at 5 µM) was -42.1%. The inhibition ([19]; measured here: BGB IC40 combination, at 0.05 µM) was 3.16%, the inhibition [19, 24] was -23.3% and the inhibition ([19]; single agent, at 5 µM) was 22.7%. For the same compound, the inhibition ([20]; at 0.5 µM) was -34.4% (inactive), the inhibition [20, 22] was -61.8% and the inhibition [20, 23] was -22.6%. The inhibition ([20]; single agent, at 0.05 µM) was -37.3% and the inhibition ([20]; single agent, at 5 µM) was 14.2%.
For `CC[C@@H]1/C=C/C=C/C[C@H](C)[C@@H](O)[C@](C)(O)C(=O)[C@H](C)[C@@H](O)[C@H](C)C(=O)[C@H](C)[C@@H](O)[C@H](C)/C=C/C(=O)O[C@H]2[C@@H](C)[C@@H](CC1)O[C@@]1(CC[C@@H](C)[C@@H](CC(C)O)O1)[C@@H]2C` (stereo partly specified), the period change [5] was -1.77 h (inactive).
With `C[C@]12CC[C@@H](O)CC1CC[C@@H]1[C@@H]2CC[C@]2(C)C(=O)CC[C@@H]12` (stereo partly specified) the period change [5] was 0.105 h (inactive).
In the case of `O=C(CCCN1CCC2(CC1)C(=O)N(CCc1ccc(N=C=S)cc1)CN2c1ccccc1)c1ccc(F)cc1`, the period change [5] is reported as 0.03 h (inactive).
